eLon inh: inhibitors of E. coli Lon protease | P0A9M0 | purified E. coli Lon protease, fluorescence polarization | inhibition, % at 7.94 µM | 0.42% of 360,000 active | AID 602123; in the data active = inhibition above about 13%, passing the limit was not always enough
GLD-1 RNA inh: GLD-1-TGE RNA interaction inhibition (C. elegans); Q17339; purified GLD-1 + fluorescein TGE RNA, fluorescence polarization; inhibition, % at 5.96 µM; 0.44% of 320,000 active; AID 2280;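 active = percent inhibition above a per-plate cutoff, the plate mean of test compounds plus 3 SD, cut at about 30% in these data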
BCLXL inh: blocks human Bcl-xL binding to Bim BH3 peptide; inhibition, % at 10.9 µM; AID 2129; GST-Bcl-xL / FITC-Bim BH3 peptide fluorescence polarization; Q07817; 0.7% of 320,000 active;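 active = inhibition above the mean of all tested compounds plus 3 SD, cutoff set per campaign, cut at about 30% in these data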;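 also: inhibitors lower millipolarization by displacing the labeled peptide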
EBV gp42 inh: inhibitors of Epstein-Barr virus glycoprotein 42 | Fluorescence polarization binding assay, mP read-out | AID 1085 | inhibition, % (tested at 21.74 µM) | Q1HVG2 | 0.42% of 220,000 active; in the data active = inhibition above about 50%
Target sequence (Q1HVG2 whole entry, looked up): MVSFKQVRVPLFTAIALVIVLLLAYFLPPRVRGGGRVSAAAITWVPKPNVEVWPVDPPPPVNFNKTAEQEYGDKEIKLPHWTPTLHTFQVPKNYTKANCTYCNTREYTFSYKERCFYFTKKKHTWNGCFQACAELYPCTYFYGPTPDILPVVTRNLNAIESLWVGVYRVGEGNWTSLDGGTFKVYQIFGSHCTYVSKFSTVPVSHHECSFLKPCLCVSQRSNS
MEX-5 binding: C. elegans MEX-5 TCR-2 RNA binding activity | Q9XUB2 | MEX-5/FITC-TCR2 RNA binding, fluorescence polarization; stronger effect = lower value | activity score (negative = inhibition of binding), % at 10 µM | 0.38% of 300,000 active | AID 1832;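 active = inhibition past about -25% in most replicates, and total fluorescence under double the plate's negative control median, limit read from the data; inconclusive = replicates evenly split on the limit, or fluorescence at least double controls; inactive = too little inhibition in most replicates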
MCL1 BIM primary: disrupts human MCL1 binding to BIM-BH3 peptide; 0.68% of 320,000 active; inhibition, % at 10.9 µM; GST-MCL1 / FITC-Bim-BH3 fluorescence polarization; Q07820;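 active = inhibition above the mean inhibition of all tested compounds plus 3 SD, set per campaign, cut at about 40% in these data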;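 also: higher means more loss of mP so more displacement of Bim peptide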
Target sequence (Q07820 whole entry, looked up): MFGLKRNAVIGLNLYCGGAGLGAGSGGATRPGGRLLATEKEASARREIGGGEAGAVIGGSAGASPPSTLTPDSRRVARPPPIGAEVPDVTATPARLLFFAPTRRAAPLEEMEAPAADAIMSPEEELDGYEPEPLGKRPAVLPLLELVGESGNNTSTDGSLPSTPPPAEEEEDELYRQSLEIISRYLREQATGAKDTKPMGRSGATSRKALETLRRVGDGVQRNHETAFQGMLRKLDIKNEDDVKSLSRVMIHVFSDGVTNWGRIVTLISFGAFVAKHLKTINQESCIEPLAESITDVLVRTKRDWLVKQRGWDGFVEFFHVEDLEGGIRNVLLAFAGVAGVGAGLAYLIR
Bcl-xL conf: Bcl-xL (human) inhibition, MCL1 counter-screen confirmation; shares compounds with MCL1 BIM primary; GST-Bcl-xL / FITC-Bim BH3 peptide FP binding; inhibition, % at 10.9 µM; 54% of 1,700 active; AID 2166;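 active = inhibition above a cutoff equal to the mean inhibition of all tested compounds plus 3 SD, cut at about 30% in these data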
MCL1 BIM confirm: confirmation of human MCL1 and BIM-BH3 interaction inhibitors; shares compounds with MCL1 BIM primary; GST-MCL1 / FITC-Bim-BH3 fluorescence polarization; inhibition, % at 10.9 µM; 61% of 1,700 active; AID 2168;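 active = inhibition above the average of all tested compounds plus 3 SD, cut at about 40% in these data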
GLD1 RNA confirm: confirmation of C. elegans GLD-1 TGE RNA binding inhibitors; 10% of 550 active; GLD-1/FL-TGE RNA fluorescence polarization, biochemical; AID 2459; shares compounds with GLD-1 RNA inh; inhibition, % at 5.96 µM;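 active = average inhibition across triplicates above the hit cutoff set in the primary screen, cut at about 32% in these data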
eLon confirm: confirmation of E. coli Lon protease inhibitors; shares compounds with eLon inh; purified E. coli Lon, fluorescence polarization; inhibition, % at 7.94 µM; 31% of 1,400 active; in the data active = inhibition above about 16%
A number is an active result; . = inactive; ? = inconclusive; / = no result shown; + = active, no number. Rows were chosen to be rich in hits. Some 1.4% of all compounds tested hit in one or more screens of this group.

SMILES | eLon inh | GLD-1 RNA inh | BCLXL inh | EBV gp42 inh | MEX-5 binding | MCL1 BIM primary | Bcl-xL conf | MCL1 BIM confirm | eLon confirm | others
O=C1OC(Nc2cc(Br)cc3cccnc23)c2ccccc21 (stereo not given) | 42.4 | . | 64.4 | . | / | 90.5 | 56.3 | 68.0 | .
O=C1NC2=C(C(=O)CCC2)C(c2ccccc2Cl)N1 (stereo not given) | . | . | . | / | . | . | / | / | /
CC1(C)CC(=O)C2=C(C1)OC1=C(C(=O)CC(C)(C)C1)C2c1ccc(O)cc1O | 65.1 | 128.3 | 174.5 | 116.8 | ? | + | 147.8 | 194.1 | 95.8
COC(=O)C(Cc1ccc(O)cc1)NC(=O)C1CCN(S(=O)(=O)c2ccc(C)cc2)CC1 (stereo not given) | . | . | . | / | . | . | / | / | /
O=C1COc2ccc(C(=O)COC(=O)C3CCN(S(=O)(=O)c4cccs4)CC3)cc2N1 | . | . | . | . | . | . | / | / | /
Nc1ccc2nc(-c3ccccc3)cnc2c1 | 34 | 81 | 99 | / | . | 119 | 121 | 142 | 107
CCOC(=O)c1c2c3c(cccc3n(C)c1=O)C(=O)c1ccccc1-2 | 143.7 | 31.9 | 54.7 | / | ? | 53.8 | 75.7 | 89.8 | 65.1 | GLD1 RNA confirm=.
CCOC(=O)c1c(=O)n(O)c2ccc(OC)cc2[n+]1[O-] | 82.8 | 175.8 | 158.8 | 69.3 | . | 188.2 | 45.4 | 59.6 | 28.8
O=C(c1cc(-c2ccccn2)nc2ccc(Cl)cc12)N1CCN(CCc2ccccc2)CC1 | . | . | . | . | . | . | / | / | /
CN1CCc2c(sc3c2C(=O)NC(c2ccccn2)N3)C1 (stereo not given) | 24 | 37 | 64 | . | -51 | 66 | 41 | 52 | .
CCC(=Nc1ccc(N)cc1)C1=C(O)C(C(=O)OC)C(C)(C)CC1=O (stereo not given) | 20.3 | 45.7 | 56.4 | . | . | 61.0 | 30.3 | . | . | GLD1 RNA confirm=.
O=C(NNC(=O)C1CCC1)c1ccc(Br)cc1 | . | . | . | / | . | . | / | / | /
Cc1cc2cc(C=C(C#N)C#N)c(Cl)nc2cc1C | 89 | 163 | 193 | . | . | + | . | . | 39
COC(=O)CCCC1=CC2=C(c3ccccc3)C(=O)C(C)(OC(=O)C3CCCC3)C(=O)C2=CN1CCN1CCOCC1 (stereo not given) | 84.1 | 90.1 | 119.9 | . | . | 153.9 | 68.1 | 86.3 | 23.9
CC(C)C1Cc2c(sc(NC(=S)NC(=O)c3ccccc3)c2C#N)CO1 (stereo not given) | . | . | . | . | . | . | / | / | /
CNc1cccc2c1C(=O)c1ccccc1C2=O | 50 | 46 | 82 | 78 | . | 92 | 84 | 95 | 41 | GLD1 RNA confirm=.
COC(=O)CCC(=O)OC1(C)C(=O)C2=CN(Cc3ccc(OC)cc3)C(c3ccc(OC)cc3)=CC2=C(Br)C1=O (stereo not given) | . | . | . | / | . | . | / | / | /
O=c1c2cc(N3CCOCC3)ccc2[nH]c(=S)n1Cc1cccc(Cl)c1 | . | . | . | . | . | . | / | / | /
Cc1ccccc1N=Cc1cccc(O)c1O | 15.1 | . | 36.2 | . | . | 65.1 | 37.4 | 56.1 | 30.3
COc1ccc2c(c1)c1nc3ccccc3nc1n2Cc1ccc(OC)c(OC)c1 | 97 | 52 | 50 | 59 | -26 | 55 | 60 | 62 | .
Cc1ccc(C(=O)NCC(=O)OCC(=O)N(CC(C)C)c2c(N)n(Cc3ccccc3)c(=O)[nH]c2=O)cc1 | . | . | . | / | . | . | / | / | /
CC(=O)NN1C(=O)/C(=C\c2ccc(O)cc2)SC1=S | . | . | . | . | ? | . | / | / | /
CCOC(=O)C1=C(CSc2nc3c(cc2C#N)CN(C)CC3)OC(N)=C(C#N)C1c1ccncc1 (stereo not given) | 35.1 | 61.0 | 114.4 | . | -50.9 | 143.4 | 107.9 | 119.0 | .
O=C(N[C@@H](Cc1ccccc1)C(=O)N1CCC2(CC1)NCCc1[nH]cnc12)c1cccc(F)c1 | . | . | . | / | . | . | / | / | /
COc1ccc(NS(=O)(=O)c2ccc(F)c(Cl)c2)cn1 | 57.9 | 99.5 | 102.9 | / | . | 123.6 | 48.9 | 57.0 | .
SMILES | eLon inh | GLD-1 RNA inh | BCLXL inh | EBV gp42 inh | MEX-5 binding | MCL1 BIM primary | Bcl-xL conf | MCL1 BIM confirm | eLon confirm | others
CN1CCc2c(sc(NC(=O)c3ccco3)c2C(N)=O)C1 | . | . | . | / | . | . | / | / | /
CCOc1cc(/C=C2\CCCc3c2nc2ccccc2c3C(=O)O)ccc1OC | 115 | 145 | 143 | / | . | 166 | . | . | 66
Cc1ccc(C(=O)C[n+]2cccc3ccccc32)cc1 | . | . | . | . | . | . | / | / | /
C[C@H](CO)N1C[C@H](C)[C@H](CN(C)C(=O)c2cc(-c3ccccc3)on2)OCc2cnnn2CCCC1=O | . | / | / | / | / | / | / | / | /
C/C(=N\NC(=O)c1cc(O)ccc1O)c1cccc(NC(=O)c2cccc(Cl)c2)c1 | . | . | . | / | . | . | / | / | /
O=S(=O)(NC1=NCCCCC1)c1cc(F)ccc1F | . | . | / | / | / | / | / | / | /
CSc1ccc(CC(=O)N2CCC(n3nccc3NC(=O)C3CC3)CC2)cc1 | . | . | . | / | . | . | / | / | /
C(=N\N1CCOCC1)/c1cn(-c2ccccc2)nc1-c1ccccc1 | . | . | . | . | . | . | / | / | /
COC(=O)c1c(=O)n(O)c2ccc(OC)cc2[n+]1[O-] | 142 | 146 | 169 | 98 | -30 | 198 | 138 | 178 | 88
C[C@H](CO)N1C[C@H](C)[C@@H](CN(C)S(=O)(=O)c2ccc(F)cc2)Oc2c(NS(=O)(=O)c3ccc(F)cc3)cccc2C1=O | . | . | / | / | / | / | / | / | /
CC(C)C1NC2(C(=O)c3ccccc3C2=O)C2C(=O)N(c3ccc(F)cc3)C(=O)C12 (stereo not given) | 49.5 | 120.2 | 79.8 | . | . | 64.3 | . | . | .
Cc1c([N+](=O)[O-])cnc(Sc2ccccc2)c1[N+](=O)[O-] | . | . | . | / | . | . | / | / | /
OC(c1ccc(F)cc1)c1nc(-c2cccs2)cs1 (stereo not given) | . | / | / | / | / | / | / | / | /
O=c1cc(CN2CCCc3ccccc32)nc2sccn12 | 39 | . | 199 | . | ? | + | 134 | 166 | 86
CCOc1cc(Cl)c(S(=O)(=O)NCc2cccnc2)cc1Cl | . | . | . | / | . | . | / | / | /
Cc1ccc(C(=O)O)cc1-c1ccc(C=C2C(=O)c3ccccc3C2=O)o1 | . | . | . | . | . | . | / | / | /

Screens: PubChem BioAssay, several laboratories
